In PubChem BioAssay AID1159580 (chemical genetic matrix, 2015):
Where “and” joins values, the source holds several entries; their conditions need not be identical. Identical values can stand only once. Among all 5,500 compounds or so, about 2,000 (36%) were called active. Another 18% or so got no clear call; they are omitted. No stated cut-off is given here; in the data, active means normalized growth mostly below about 0.91 (no sharp cut-off); inconclusive means no clear call, values can overlap the other calls; inactive means mostly above about 0.92. The list shows a part of the results.

Assay: chemical genetic growth profiling, strain panel (AID 1159580);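 further: tested at 20 µM; growth read once vehicle control cultures reached saturation at 30 °C; 1 = growth at the plate median or of vehicle wells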
Conditions: S. cerevisiae deletion strains, growth OD

Measured: normalized growth

C[C@]12CCC(=O)C=C1CCC1C2C(=O)C[C@@]2(C)C1CC[C@]2(O)C(=O)CO (stereo partly drawn)
inactive: locus YAL013W, strain DEP1, stronger effect = lower value 1 | locus YAL021C, strain ccr4, stronger effect = lower value 1.01 | locus YAL026C, strain drs2, stronger effect = lower value 1 | locus YAL030W, strain snc1, stronger effect = lower value 1 | locus YBL061C, strain skt5, stronger effect = lower value 1 | locus YBR009C, strain hhf1, stronger effect = lower value 0.992 | locus YBR021W, strain FUR4, stronger effect = lower value 1 | locus YBR023C, strain chs3, stronger effect = lower value 1.01 | locus YBR171W, strain sec66, stronger effect = lower value 1.01 | locus YBR229C, strain ROT2, stronger effect = lower value 1 | locus YBR231C, strain swc5, stronger effect = lower value 0.986 | locus YBR279W, strain paf1, stronger effect = lower value 1 | locus YCL011C, strain gbp2, stronger effect = lower value 1.01 | locus YCL016C, strain dcc1, stronger effect = lower value 1 | locus YCL029C, strain bik1, stronger effect = lower value 1.01 | locus YCL061C, strain MRC1, stronger effect = lower value 0.999 | locus YCL069W, strain vba3, stronger effect = lower value 1 | locus YCR088W, strain abp1, stronger effect = lower value 1.01 | locus YDL005C, strain med2, stronger effect = lower value 0.993 | locus YDL035C, strain GPR1, stronger effect = lower value 1.02 | locus YDL040C, strain nat1, stronger effect = lower value 1 | locus YDL074C, strain BRE1, stronger effect = lower value 1.05 | locus YDL101C, strain DUN1, stronger effect = lower value 1 | locus YDL134C, strain PPH21, stronger effect = lower value 0.986 | locus YDL185W, strain tfp1, stronger effect = lower value 1.01 | locus YDL192W, strain arf1, stronger effect = lower value 1.02 | locus YDR001C, strain nth1, stronger effect = lower value 1 | locus YDR069C, strain doa4, stronger effect = lower value 0.988 | locus YDR101C, strain arx1, stronger effect = lower value 1.04 | locus YDR137W, strain rgp1, stronger effect = lower value 1.01 | locus YDR159W, strain sac3, stronger effect = lower value 0.981 | locus YDR162C, strain NBP2, stronger effect = lower value 0.984 | locus YDR195W, strain ref2 0.973 | locus YDR297W, strain sur2, stronger effect = lower value 1 | locus YDR318W, strain mcm21, stronger effect = lower value 0.986 | locus YDR334W, strain swr1, stronger effect = lower value 1.01 | locus YDR335W, strain msn5, stronger effect = lower value 1.01 | locus YDR388W, stronger effect = lower value 1.01 | locus YDR392W, strain spt3, stronger effect = lower value 0.929 | locus YDR502C, strain sam2, stronger effect = lower value 1.01 | locus YEL003W, strain gim4, stronger effect = lower value 1.01 | locus YEL037C, strain rad23, stronger effect = lower value 1.01 | locus YEL061C, strain CIN8 (second series), stronger effect = lower value 1.01 | locus YEL061C, strain CIN8, stronger effect = lower value 0.998 | locus YER015W, strain faa2, stronger effect = lower value 1 | locus YER016W, strain bim1, stronger effect = lower value 1 | locus YER110C, stronger effect = lower value 1.01 | locus YER111C, strain swi4, stronger effect = lower value 1 | locus YER155C, strain BEM2 (second series), stronger effect = lower value 1 | locus YER155C, strain BEM2, stronger effect = lower value 1 | locus YER167W, strain BCK2, stronger effect = lower value 0.994 | locus YFR010W, strain ubp6, stronger effect = lower value 1 | locus YGL078C, strain dbp3, stronger effect = lower value 1.02 | locus YGL086W, strain mad1, stronger effect = lower value 1.02 | locus YGL167C, strain pmr1, stronger effect = lower value 1 | locus YGL173C, strain kem1, stronger effect = lower value 1.01 | locus YGL227W, strain vid30, stronger effect = lower value 1 | locus YGL240W, strain doc1, stronger effect = lower value 0.975 | locus YGL248W, strain PDE1, stronger effect = lower value 0.984 | locus YGL253W, strain hxk2, stronger effect = lower value 1.01 | locus YGR078C, strain PAC10, stronger effect = lower value 0.986 | locus YGR135W, strain pre9, stronger effect = lower value 0.968 | locus YGR229C, strain SMI1, stronger effect = lower value 0.989 | locus YGR252W, strain gcn5, stronger effect = lower value 0.976 | locus YHR013C, strain ard1, stronger effect = lower value 0.979 | locus YHR027C, strain rpn1, stronger effect = lower value 1.01 | locus YHR030C, strain SLT2, stronger effect = lower value 0.995 and 0.999 | locus YHR079C, strain IRE1 (second series), stronger effect = lower value 1.01 | locus YHR079C, strain IRE1, stronger effect = lower value 0.985 | locus YHR094C, strain hxt1, stronger effect = lower value 0.996 | locus YHR129C, strain ARP1, stronger effect = lower value 1 | locus YHR142W, strain chs7, stronger effect = lower value 1.02 | locus YHR200W, strain rpn10, stronger effect = lower value 0.999 | locus YIL066C, strain RNR3, stronger effect = lower value 0.987 | locus YIL073C, strain SPO22, stronger effect = lower value 1.04 | locus YIL125W, strain kgd1, stronger effect = lower value 1.01 | locus YIR030C, strain dcg1, stronger effect = lower value 0.997 | locus YJL092W, strain hpr5, stronger effect = lower value 1.01 | locus YJL095W, strain BCK1 (second series), stronger effect = lower value 1.01 | locus YJL095W, strain BCK1, stronger effect = lower value 0.975 and 0.986 | locus YJL115W, strain asf1, stronger effect = lower value 1.01 | locus YJL129C, strain trk1, stronger effect = lower value 1.01 | locus YJL134W, strain LCB3, stronger effect = lower value 1 | locus YJL154C, strain vps35, stronger effect = lower value 1.02 | locus YJL164C, strain tpk1, stronger effect = lower value 0.996 | locus YJL166W, strain qcr8, stronger effect = lower value 0.987 | locus YJL168C, strain set2, stronger effect = lower value 1.01 | locus YJL187C, strain SWE1 (second series), stronger effect = lower value 0.994
